Experimental data taken from PubChem BioAssay (NCI).
The panel holds about 83,000 compounds, 20% with a hit somewhere; the sample as a whole holds those more often.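 Cells were grown in 96-well plates and exposed to the test compound at a single concentration for 48 hours; results are reported as percent growth, with values below 10 considered active.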 A number with no mark means an inactive call. Activity calls are given as the source filed them.

Key:
Assay in all cases: NCI-60 one-dose screen, 48 h (100 = growth as untreated, 0 = no growth, -100 = all killed)
Details in all cases: 10 µM unless noted
DU-145 prostate = tested on: DU-145 prostate
K-562 leukemia = tested on: K-562 leukemia
MALME-3M melanoma = tested on: MALME-3M melanoma
MDA-MB-231 breast = tested on: MDA-MB-231 breast
RXF 393 renal = tested on: RXF 393 renal
SF-268 CNS = tested on: SF-268 CNS
SF-295 CNS = tested on: SF-295 CNS
SF-539 CNS = tested on: SF-539 CNS
UACC-257 melanoma = tested on: UACC-257 melanoma
M14 melanoma = tested on: M14 melanoma

SMILES | growth (DU-145 prostate) | growth (K-562 leukemia) | growth (MALME-3M melanoma) | growth (MDA-MB-231 breast) | growth (RXF 393 renal) | growth (SF-268 CNS) | growth (SF-295 CNS) | growth (SF-539 CNS) | growth (UACC-257 melanoma) | growth (M14 melanoma)
O=C1OCC2=C1C(c1cccc(C(F)(F)F)c1)c1cc3c(cc1N2CCO)OCO3 (stereo not given) | 10.7% | 9.02% (active) | 63.9% | 44% | 1.92% (active) | 47.6% | -2.78% (active) | -3.02% (active) | 74.2% | 2.33% (active)
C=C1C(=O)O[C@H]2[C@H]1CC/C(COC(=O)c1cc3cc(F)ccc3[nH]1)=C\CC[C@@]1(C)O[C@@H]21 | -93.1% (active) | 0.0225% (active) | -76.4% (active) | -70.1% (active) | -84.4% (active) | -71.2% (active) | 33% | -87% (active) | -79.5% (active) | -75.9% (active)
COc1cc(C2=NN(C(C)=O)C(c3ccc(N(C)C)cc3)C2)cc(OC)c1OC (stereo not given) | 103% | 81.7% | 87.3% | 74.1% | 103% | 105% | 95.1% | 91.5% | 76.7% | 95%
O=C1C(Cl)=C(NCCN2CCOCC2)C(=O)c2ncccc21 | -88.5% (active) | -33.5% (active) | -79.3% (active) | 18.6% | -27.5% (active) | 11% | -40.5% (active) | -85.8% (active) | -92.8% (active) | -85.9% (active)
CN1CCN(c2ccc3c(c2)nc(NNC(=O)c2cnccn2)c2cccn23)CC1 | 27.3% | 14.5% | 36.9% | 34.1% | 48.6% | 25.9% | 10.4% | 15.2% | 46.6% | 18.2%
COc1cccc(OC)c1Oc1c(-c2nc3ccccc3s2)c(C)nn1-c1ccccc1 | 79.4% | 61% | 81.7% | 76.4% | 67.9% | 77.1% | 69.4% | 92% | 92.4% | 72.3%
C=C1C(=O)O[C@H]2[C@H]1CC/C(Cn1cc(-c3cc(C(F)(F)F)cc(C(F)(F)F)c3)nn1)=C\CC[C@@]1(C)O[C@@H]21 | -90% (active) | -37.6% (active) | -88.5% (active) | -75.7% (active) | -90.9% (active) | -78.7% (active) | -67.4% (active) | -92.2% (active) | -85.3% (active) | -70.3% (active)
O=C1/C(=C/c2cccc([N+](=O)[O-])c2)COc2ccc(O)cc21 | 81.8% | 13.4% | 76.6% | 47.9% | 107% | 85.9% | 95.5% | 70.6% | 97% | 55%
COc1ccc2c(c1)c(-c1ccc(-c3cn(C)c4ccc(OC)cc34)[nH]1)cn2C | 66.2% | 0.411% (active) | 30.2% | -3.99% (active) | -28.5% (active) | 9.71% (active) | 44.5% | -57.3% (active) | 87% | 43.6%
COc1cccc(NC(=O)c2cccc(C3CCc4c(cc(OC)c(OC)c4OC)O3)c2)c1 (stereo not given) | 79.6% | 35.6% | 72.7% | 32.2% | 88.9% | 91.2% | 70.9% | 92% | 78.1% | 56.9%
COc1ccc2nc3ccccc3c(NCc3ccc(F)cc3)c2c1 | 16.5% | 1.95% (active) | -5.2% (active) | 16.7% | -18.9% (active) | 34.6% | 14.4% | 3.85% (active) | -11.1% (active) | 15.3%
Cc1nc2sc(C(=O)Nc3ccc(Cl)cc3)c(N)c2cc1C(O)c1ccccc1 (stereo not given) | 34.7% | 9.79% (active) | 44.1% | 52.2% | 47.3% | 54.2% | 44.5% | 37.7% | 46.1% | 19.7%
CCCCCCC(=O)Nc1ncc(Cc2ccc(C)cc2)s1 | 42.2% | 24.2% | 58.6% | 59.9% | -7.29% (active) | 58.1% | 34.6% | 20.6% | 55.2% | 31.6%
Cc1cc2nc(-c3c(-c4ccc(F)cc4)nc4sccn34)[nH]c2cc1C | 94.3% | 94.1% | 106% | 102% | 93.2% | 90.8% | 92.5% | 98.2% | 109% | 99.5%
COc1ccc(C/C(C)=C(\c2ccc(O)cc2)c2ccc(OCCN3CCCC3)cc2)cc1 | 104% | 85.5% | 94.1% | 104% | 136% | 107% | 102% | 99.9% | 99.1% | 95.2%
C#CC#CC#CC#CC#CC#CC#CC#CC[C@H]1OC[C@@H](COC(=O)O[C@@H](C(=O)O[C@H]2C[C@@]3(O)[C@@H](OC(=O)c4ccccc4)[C@@H]4[C@]5(OC(C)=O)CO[C@@H]5C[C@H](O)[C@@]4(C)C(=O)[C@H](OC(C)=O)C(=C2C)C3(C)C)[C@@H](NC(=O)c2ccccc2)c2ccccc2)O1 | 41.1% | 22.7% | 62.5% | 66% | 50.7% | 65.9% | 43.5% | 54.1% | 64.6% | 25.3%
COc1ccc(Cl)cc1Nc1nc(C(F)(F)F)ccc1C(=O)N/N=C/c1ccccc1Cl | 14.6% | 2.37% (active) | 11% | -7.46% (active) | 0.498% (active) | 13.6% | -12.1% (active) | -7.07% (active) | 2.7% (active) | 15.2%
c1ccc(CNc2ccc3nc(CCC4CCCCC4)[nH]c3c2)cc1 | 80.1% | 14.6% | 58.3% | 77.7% | 66.5% | 79.8% | 81% | 82.1% | 74.2% | 76.2%
CCOC(=O)c1c(-c2ccc(Cl)cc2)c(C#N)c2c(C#N)c(N)nn2c1N | 74.9% | 15.4% | 72.9% | 75.7% | 77% | 77.3% | 57.2% | 71.6% | 60.3% | 75.5%
Nc1ccc([N+](=O)[O-])cc1N=C/C=C/c1ccccc1 | 77.4% | 29.5% | 138% | 47.6% | 85.1% | 51.4% | 109% | 79% | 86.5% | 68.4%
COc1ccccc1NC(=O)c1ccc(/C=C/C(=O)c2nccn2C)cc1 | -88.2% (active) | 2.11% (active) | -19.9% (active) | -27% (active) | -71.1% (active) | -61.3% (active) | -87.8% (active) | -90.6% (active) | -2.34% (active) | -61.2% (active)
CCCn1c(=S)sc2c1nc(C)n1c(Nc3ccccc3)nnc21 | 109% | 37.6% | 65.4% | 84.5% | 29.3% | 99.4% | 51.7% | 62.9% | 75.3% | 89.1%
O=C1/C(=C/c2ccc(C(F)(F)F)cc2)COc2ccc(O)c(O)c21 | 16.1% | 3.76% (active) | 23.6% | -10% (active) | 24.5% | -0.987% (active) | 85.8% | -83.9% (active) | 25.3% | 42.3%
C=CC(=O)NCCOc1cccc(Nc2cc(NCCCNC(=O)C3CCC3)c(Br)cn2)c1 | 8.96% (active) | 9.43% (active) | -19% (active) | -25.6% (active) | -77% (active) | -25.3% (active) | 2.75% (active) | -58.3% (active) | -11.6% (active) | -18.7% (active)
c1ccc(CCc2ccccc2-c2cc(-c3ccccc3)on2)cc1 | 92% | 71.2% | 102% | 84.3% | 94.2% | 97.1% | 96.3% | 93.8% | 99.9% | 87.8%
COc1cc(-c2nc3ccc(C)cc3[nH]2)ccc1OCC(=O)N=Nc1c(O)[nH]c2ccc(Cl)cc12 | 22.9% | -39.3% (active) | -26.9% (active) | -61.6% (active) | -40.7% (active) | 31.4% | -7.5% (active) | -80% (active) | 39.4% | 3.17% (active)
COc1ccc2c(c1)c(-c1cc(-c3cn(C)c4ccc(OC)cc34)on1)cn2C | 114% | 98.5% | 106% | 100% | 119% | 102% | 101% | 101% | 107% | 90.1%
